The entries come from a sample that favours hits as a whole.
DT40 TDP1 no CPT – qHTS for Inhibitors of human tyrosyl-DNA phosphodiesterase 1 (TDP1): qHTS in cells in absence of CPT. DT40 Tdp1-/- hTDP1 cells, no CPT, ATP luminescence, 48 h. Potency, µM (series often up to 46.2 µM), for the others: at the top dose activity change, negative = growth inhibition, hits mostly inhibitors. 420,000 compounds, 15% hits; further: potency means the concentration at half of the fitted maximal effect; nearly all actives have a fitted effect of over 55% in size
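Chicken DT40 Tdp1-/- cells complemented with human TDP1, screened without camptothecin (DMSO vehicle only), 400 cells/well. Compounds pin-transferred, cells incubated at 37 °C for at least 48 hr. Growth read as ATP-dependent luminescence (CellTiter-Glo, 30 min at RT).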
HT1080-NT tox – kills 2HG-producing HT-1080-NT fibrosarcoma cells; HT-1080-NT fibrosarcoma viability, CellTiter-Glo ATP luminescence, 48 h; Potency, µM (series often up to 46.1 µM), without a hit: at the top dose activity, negative = less viability, most hits filed as cytotoxic; 360,000 compounds, 1.6% hits; AID 686970;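 further: NT is the 2HG producing partner of a matched IDH1 knockdown line; potency means the concentration at half of the fitted maximal effect; 0% = DMSO-treated cells and -100% = media-only wells without cells; nearly all actives have a fitted effect of over 55% in size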
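Luminescent CellTiter-Glo readout after 48 hours of compound exposure at 37 degrees C defined viability of HT-1080-NT cells. Activity was normalized to DMSO wells and cell-free media wells; concentration-response curves were fitted and assigned curve classes.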
IL-1B inflam inh – inflammasome signaling inhibition, IL-1 beta readout; THP-1 LPS/ATP IL-1B secretion, AlphaLISA, 16 h; stronger effect = lower value; activity change, % at 57.5 µM; 360,000 compounds, 4.7% hits; in the data active means activity change below about -50%; inconclusive means mostly about -30% to -49%
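THP-1 cells pretreated 1 hr with compounds (up to 57.5 uM final), then stimulated with LPS (250 ng/mL final) plus ATP (1.25 mM final); secreted IL-1B measured by AlphaLISA after 16 hr, decreased signal indicating inhibition.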
HT1080 IDH1KD tx – HT-1080 IDH1 knockdown cell toxicity (counter line) | HT-1080 IDH1 knockdown viability, ATP luminescence, 48 h | Potency, µM (top dose mostly 46.1 µM), for the others: at the top dose activity, negative = toxicity, most hits filed as cytotoxic | 360,000 compounds, 2% hits;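 further: potency means the concentration at half of the fitted maximal effect; 0% = DMSO wells and -100% = cell-free medium wells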
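In this qHTS, HT-1080 cells depleted of IDH1 are exposed for 48 h at 37 °C to compound titrations. Toxicity is scored from CellTiter-Glo luminescence, with DMSO as full viability and medium alone as none.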
TDP1 cell CPT – growth inhibition of DT40 Tdp1-/-;hTDP1 cells with camptothecin (screen for TDP1 inhibitors) | chicken DT40 Tdp1-/-;hTDP1 cells + 20 nM CPT, ATP luminescence, 48 h | Potency, µM (series often up to 46.2 µM), inactives show top-dose activity change, negative = growth inhibition, most hits filed as inhibitors | 420,000 compounds, 12% hits; further: potency means the concentration at half of the fitted maximal effect; nearly all actives have a fitted effect of over 55% in size
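Chicken DT40 Tdp1-/- cells stably complemented with human TDP1 were seeded at 400 cells/well in medium containing 20 nM camptothecin, exposed to pin-transferred compounds, and grown at 37 °C for at least 48 hr. Viability was read as ATP luminescence.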
ALOX12 inh – blocks human arachidonate 12S-lipoxygenase. P18054. 580,000 compounds, 1.1% hits. purified 12hLO, xylenol orange hydroperoxide absorbance. AID 1671190. Potency, µM (top dose mostly 108 µM), for the others: at the highest dose activity change, negative = inhibition, most hits filed as inhibitors; further: potency means the concentration at half of the fitted maximal effect
Target sequence (P18054 whole entry, looked up): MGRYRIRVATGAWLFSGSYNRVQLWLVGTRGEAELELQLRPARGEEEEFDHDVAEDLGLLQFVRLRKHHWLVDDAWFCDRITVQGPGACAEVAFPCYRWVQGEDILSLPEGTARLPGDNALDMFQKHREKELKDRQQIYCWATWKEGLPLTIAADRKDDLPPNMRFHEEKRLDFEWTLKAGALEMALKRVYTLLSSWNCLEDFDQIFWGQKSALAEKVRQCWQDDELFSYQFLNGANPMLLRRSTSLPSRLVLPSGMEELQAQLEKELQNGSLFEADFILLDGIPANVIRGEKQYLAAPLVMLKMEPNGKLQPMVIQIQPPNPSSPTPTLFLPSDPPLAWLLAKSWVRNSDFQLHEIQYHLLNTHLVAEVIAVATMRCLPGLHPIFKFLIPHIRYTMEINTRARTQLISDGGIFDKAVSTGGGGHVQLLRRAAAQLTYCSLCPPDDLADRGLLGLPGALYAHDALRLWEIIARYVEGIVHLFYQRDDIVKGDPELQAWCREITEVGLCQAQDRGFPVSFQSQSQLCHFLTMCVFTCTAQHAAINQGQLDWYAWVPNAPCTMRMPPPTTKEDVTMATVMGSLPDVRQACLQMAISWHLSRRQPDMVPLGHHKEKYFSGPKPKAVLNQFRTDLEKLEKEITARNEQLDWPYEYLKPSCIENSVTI
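Purified human 12hLO (150 nM final) in 25 mM Hepes, 0.01% Triton X-100, pH 7.0 was preincubated 15 min at room temperature with compound. Then 40 uM arachidonic acid was added, 30 min. Hydroperoxide was read by Fe-XO absorbance ratio 573/405 nm.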
The depositor's hits bear a star; ? = inconclusive; · = no result shown; ! = not confirmed by another sample; [ ] = another dose, or the depositor's remark. Unless noted, the call rests on the fitted dose curve; in most records, active means well fitted curve in the direction sought with a large enough effect; inconclusive means small, poorly fitted or top-dose-only effect, or another doubt; inactive means no such curve, though single readings can be large; an effect the other way counts as inactive or inconclusive. Unless noted, on the % scale 0 is the no-effect control and ±100 the full control effect.

SMILES	DT40 TDP1 no CPT	HT1080-NT tox	IL-1B inflam inh	HT1080 IDH1KD tx	TDP1 cell CPT	ALOX12 inh
CC(C)CCN1CCCC2(CN[S+](=O)([O-])c3ccccc3N2)C1 (stereo not given)	·	·	·	·	·	34%[176 µM]
O=C1C(NS(=O)(=O)c2cccs2)=C(N2CCOCC2)C(=O)c2ccccc21	?	?	10	?	?	?
Cc1ccc(Nc2nc3nonc3[nH]c2=O)cc1Cl	26µM*	?	-17	?	16µM*	?
C=CCNC(=S)N/N=C/c1ccc(-c2cc(Cl)ccc2Cl)o1	?	1%	2	2%	?	237%
N#CCCn1c(=O)c(-c2cc(F)cc(F)c2)nc2cnc(Oc3cccc(Cl)c3)nc21	?	·	·	·	?	0%
COc1cccc([S+](=O)([O-])N2CCCC3(COc4ccccc4C(=O)N3)C2)c1 (stereo not given)	·	·	·	·	·	99%
CC(NS(C)(=O)=O)C(c1cccs1)N1CCN(Cc2ccccc2)CC1 (stereo not given)	?	-6%	8	3%	?	14%[57.4 µM]
C/C(=N\NC(=O)c1ccc(OC2OCCOC2Oc2ccc(C(=O)N/N=C(\C)c3ccncc3)cc2)cc1)c1ccncc1 (stereo not given)	7.3µM*	?	-2	?	6.5µM*	-4%
Cn1cc(-c2coc3c(C(=O)NCc4ccco4)cccc23)cn1	?	?	-13	-1%	?	·
C/C=C/c1ccc2c(c1)O[C@H](CN(C)C(=O)NC1CCCC1)[C@H](C)CN([C@H](C)CO)S2(=O)=O	21µM*	-2%	-25	-4%	18µM*	1%
O=C(NC(c1ccc(F)cc1)c1ccc2ccccc2n1)C1CCN(Cc2cccc(C(F)(F)F)c2)CC1 (stereo not given)	5.2µM*	6.5µM*	-89*	5.8µM*	2.9µM*	-8%
COc1ccc(NC(=O)N2CCc3c(sc4c3CCCC4)C2c2ccccc2OC)cc1 (stereo not given)	13µM*	·	·	·	16µM*	-17%
O=S(=O)(c1ccc(NCc2ccccc2)cc1)N1CCOCC1	-21%	7%	-8	-3%	-9%	258%
O=C(NNC(=O)c1ccc(Br)cc1)c1ccncc1	-7%	3%	11	-2%	1%	4%
O=C(Cc1ccc(-n2c(=O)[nH]c3ccsc3c2=O)cc1)N1CCN(c2ccc(Cl)cc2)CC1	?	-13%	-75*	-9%	?	-10%
Cc1nc2c(oc3ccccc32)c(C)c1C(=O)c1ccc(Cl)cc1	·	·	·	·	·	-29%
CCc1ccc(CCOc2ccc(CC3SC(=O)NC3=O)cc2)nc1 (stereo not given)	?	4%	62	-11%	21µM*!	?
CCOC(=O)N1CCc2c(sc(NC(=O)c3ccc(S(=O)(=O)N4CCCC4)cc3)c2C#N)C1	15µM*	-19%	11	1%	21µM*	?
COc1ccc(CCC(=O)N2CCCCCNC(=O)[C@@H]3CCC[C@@H]32)cc1	·	·	·	·	·	42%
CN(C)CCCNC(=O)/C=N/O	·	·	·	·	·	-3%
OCC1(c2nc(C3CCOCC3)nn2-c2cccc3c2CCC3)CC1	·	·	·	·	·	4%
N#CC1(NC(=O)Cc2ccc(C(F)(F)F)cc2)CCC1	·	·	·	·	·	-50%
CN(C)/C=N/C(=S)Nc1ccc(Cl)cc1Cl	?	2%	-77*	3%	6%	?
CC(C)(C)Cc1c(-c2ccc(C#N)cc2)nc2ccc(Cl)cn12	16µM*	-5%	-18	-14%	?	?
Cc1c(CC(=O)NCCCC(=O)O)c(=O)oc2cc3c(cc12)CCC(C)(C)O3	?	?	0	23%	?	?
CC(=O)C(=Cc1cn(-c2ccccc2)nc1-c1ccccc1)C(C)=O	?	8%	-7	12%	23µM*	0%
COc1ccc(/C=C/CN2CCCC(CCC(=O)NCc3ccc(F)c(F)c3)C2)cc1 (stereo not given)	16µM*	?	-84*	?	?	-10%
Cc1ccccc1N1C(=O)C(Oc2ccc(Cl)cc2)C1CNC(C)(C)C (stereo not given)	?	-12%	-55*	-10%	?	?
